This note sets out measurements from PubChem BioAssay (NCI).

Compounds without any hit were thinned out: in the full panel of roughly 83,000, 20% have a hit.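 Compound tested at a single concentration for 48 hours in 96-well plates; a percent growth value below 10 was scored as active.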 Calls of active or inactive are those of the source.

This assay concerns T-47D breast. Description: NCI-60 one-dose screen, 48 h (100 = growth as untreated, 0 = no growth, -100 = all killed). The note with it: 10 µM unless noted.
As to `CCN(CC)CCOCC[C@H]1CC[C@H]2[C@@H]3[C@H](C)Cc4cc(OS(N)(=O)=O)ccc4[C@H]3CC[C@]12C`, the growth is -46.4% (active).
Take `CCN(CC)c1ccc(/C=C/C(=O)c2cccc(NS(C)(=O)=O)c2)cc1`: the growth was 44.3% (inactive).
On to `C/C(=C\CCc1ccoc1)CC/C=C(\C)CCCC1COC(=O)C1` (stereo not drawn), for which the growth is 87.7% (inactive).
Then `O=C(COc1ccc(/C=C2\Cc3ccccc3C2=O)cc1)c1ccc(Cl)cc1`, with 102% (inactive); and `O=C(Nc1cccc(-n2cc(-c3ccncc3)c(-c3cc(O)cc(Cl)c3)n2)c1)Nc1ccc(Cl)c(Cl)c1`, with -5.53% (active); and `CCc1nn2c(-c3ccc(Cl)cc3C)c(-c3cc(OC)c(OC)c(OC)c3)nc2s1`, with 58.8% (inactive).
With `C[N+]1(C)C2CC[C@@H]1CC(OC(=O)C(O)c1ccccc1)C2` (stereo partly drawn) the figure was 109% (inactive).
With `COc1ccc2c(c1)sc1nc(-c3ccc(Br)cc3)cn12` the figure was 85% (inactive); with `O=C(COc1cccc(/C=C2\Cc3ccccc3C2=O)c1)c1ccc(Cl)cc1`, 80% (inactive); with `O=C1C2C(C(=O)N1CC[Se][Se]CCN1C(=O)C3C(C1=O)[C@H]1C=C[C@@H]3C1)[C@H]1C=C[C@@H]2C1` (stereo partly drawn), 5.4% (active).
For the compound `COC(=O)[C@H]1[C@H]2C[C@@H]3c4[nH]c5cc(OC)ccc5c4CCN3C[C@H]2C[C@@H](OC(=O)/C=C/c2cc(OC)c(OC)c(OC)c2)[C@@H]1OC`, the growth was 45% (inactive).
With `CC1C(=O)NC2=Nc3ccccc3C(=O)NN21` (stereo not drawn) the figure was 81.4% (inactive); with `C[C@H]1c2cccc(O)c2C(O)=C2C(=O)[C@]3(O)C(O)=C(C(N)=O)C(=O)[C@@H](N(C)C)[C@@H]3[C@@H](O)[C@@H]21`, 53.1% (inactive).
